# Where a name gives a salt, the structure may show the parent alone.
# Tested on: MDA-MB-231
# Test: relative cell viability, compound + erastin, vs DMSO (fraction of DMSO control); higher = less growth inhibition
# Conditions: 72 h
# 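Also: viability read by CCK-8 kit in 96-well plates, part of a combination screen pairing lipid-metabolism-targeting compounds with erastin.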
row,Structure (SMILES),relative cell viability
1,O=C(O)c1cc2c(Cl)c(N3CCN(S(=O)(=O)c4c(Cl)cccc4Cl)CC3)ccc2o1 [Vonafexor] + CCOc1ccccc1-n1c(C(C)N2CCN(C(=O)COc3ccc(Cl)cc3)CC2)nc2ccccc2c1=O [erastin],0.989
2,CC(C)(C)NC(=O)[C@H]1CC[C@H]2[C@@H]3CC[C@H]4NC(=O)C=C[C@]4(C)[C@H]3CC[C@]12C [Finasteride] + CCOc1ccccc1-n1c(C(C)N2CCN(C(=O)COc3ccc(Cl)cc3)CC2)nc2ccccc2c1=O [erastin],0.646
3,O=c1c(-c2ccc(O)cc2)coc2cc(O)ccc12 [Daidzein] + CCOc1ccccc1-n1c(C(C)N2CCN(C(=O)COc3ccc(Cl)cc3)CC2)nc2ccccc2c1=O [erastin],0.619
4,CC1=C(C)C(=O)C(C(CCCCCC(=O)O)c2ccccc2)=C(C)C1=O (configuration not stated) [Seratrodast] + CCOc1ccccc1-n1c(C(C)N2CCN(C(=O)COc3ccc(Cl)cc3)CC2)nc2ccccc2c1=O [erastin],0.567
5,Nc1ncnc2c1ncn2[C@@H]1O[C@H](COP(=O)(O)O)[C@@H](O)[C@H]1O [Adenosine 5'-monophosphate] + CCOc1ccccc1-n1c(C(C)N2CCN(C(=O)COc3ccc(Cl)cc3)CC2)nc2ccccc2c1=O [erastin],0.716
6,N=C(N)NC(=N)NCCc1ccccc1 [Phenformin hydrochloride] + CCOc1ccccc1-n1c(C(C)N2CCN(C(=O)COc3ccc(Cl)cc3)CC2)nc2ccccc2c1=O [erastin],0.999
7,COc1ccc(CN2CCNCC2)c(OC)c1OC [Trimetazidine dihydrochloride] + CCOc1ccccc1-n1c(C(C)N2CCN(C(=O)COc3ccc(Cl)cc3)CC2)nc2ccccc2c1=O [erastin],0.55

# Source: the supplement of paper PMC9492666
